Reference: PubChem BioAssay AID2501 (Southern Research Specialized Biocontainment Screening …, 2010)
Among all 2,200 compounds or so, about 1,200 (55%) were called active. So high a share suggests a set chosen from earlier hits. Some of the results follow. Unmarked numbers belong to inactive results. The limit is not given here; nearly all actives have IC50 up to about 92 µM.

Test: counter assay for TAg ATPase ADP read-out – biochemical, ADP-Hunter, fluorescence, counter-screen (AID 2501);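 also: purified T antigen ATPase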;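 as to inhibition: 0% = enzyme with vehicle and 100% = reference inhibitor wells; higher means more inhibition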
Settings: series mostly up to 100 µM; inhibition: at the top concentration

Compound	inhibition	IC50
CCOC(=O)Cn1c(=O)oc2cc(S(=O)(=O)NCCC(C)C)ccc21	17.2%	
C[C@@H]1NC(=O)[C@H](CCC(N)=O)NC(=O)c2cc([N+](=O)[O-])cc(I)c2NCC[C@@H](C(N)=O)NC1=O	-21.8%	
Cc1ccccc1-n1sc2cc(F)ccc2c1=O		49.1 µM (active)
COC(=O)/C=C/c1ccc(OC(=O)OC)c(OC(=O)OC)c1		8.79 µM (active)
O=C(CCN1C(=O)/C(=C/c2ccco2)SC1=S)Nc1ccc(C(=O)O)c(O)c1	-14.7%	
CSc1ccc(CCNC(=O)C2CCCN(S(=O)(=O)N3CCOCC3)C2)cc1 (stereo not given)	-1.03%	
Cc1nc(Cl)cc(N/N=C/c2ccc(O)cc2)n1		4.8 µM (active)
COc1cc(/C=N/NC(=O)c2nnn(-c3nonc3N)c2-c2cccs2)ccc1O		3.94 µM (active)
CCOc1ccc(OC(=O)c2cccc(S(=O)(=O)N3CCN(C)CC3)c2)cc1		41.5 µM (active)
CC(/C=N/n1c(-c2n[nH]c3c2CCC3)n[nH]c1=S)=C\c1ccco1		49 µM (active)
CCS(=O)(=O)c1ncc(Cl)c(C(=O)Nc2ccc(S(=O)(=O)N3CCCC(C)C3)cc2)n1 (stereo not given)	-5.26%	
Cc1ccc(C)c(S(=O)(=O)N2CCCCC2CCNC(=O)C(=O)NCc2ccco2)c1 (stereo not given)	-0.3%	
CNc1nc(C)nc(-n2nc(C)cc2C)n1	15.3%	
CC(=O)N1CCN(c2ccc(NCc3cccc4ccccc34)cc2)CC1		4.52 µM (active)
Nc1cc(C(=O)O)c(N)c2c1C(=O)c1ccccc1C2=O		14.7 µM (active)
Cc1ccc(NC(=O)CN2C(=O)N/C(=C\c3cccn3-c3cccc(C(=O)O)c3)C2=O)cc1	11.3%	
COc1cc(OC)c(C2CC(=O)N3CN(C)CSC3=C2C#N)cc1OC (stereo not given)		83.4 µM (active)
CCOC(=O)NNc1ccc2nonc2c1[N+](=O)[O-]	10.1%	
COc1cc(/C=N/NC(=O)CCn2nnc3ccccc32)ccc1O		3.56 µM (active)
CCc1ccccc1N1CSC2=C(C#N)C(c3ccccc3F)CC(=O)N2C1 (stereo not given)	15.7%	
CN(C)c1ccc(N2C(=O)CC(Nc3ccc(N4CCOCC4)cc3)C2=O)cc1 (stereo not given)		4 µM (active)
CN(C)c1ccc(NS(=O)(=O)c2cc3c4c(c2)CC(=O)N4CCC3)cc1		1.83 µM (active)
COC(=O)c1[nH]c2ccc(Br)cc2c1NC(=O)Oc1ccccc1	22.8%	
COc1cc(/C=N/Nc2nc(N3CCCC3)nc(N3CCCC3)n2)ccc1O		6.61 µM (active)
O=C1OCC(CO)(CO)N=C1NNc1ccccc1Cl		9.24 µM (active)

Compound	inhibition	IC50
Cc1occc1-c1nnc(SCC(=O)c2ccccc2)n1CC1CCCO1 (stereo not given)	-2.27%	
Cc1ccc(NC(NC(=O)Cc2ccccc2)C(Cl)(Cl)Cl)cc1 (stereo not given)	-24.6%	
Cn1cccc1/C=N/N1CCN(c2ccccn2)CC1		7.28 µM (active)
Cc1c(CCO)c(=O)n(C)n1C(=O)c1ccc(Cl)cc1	11.2%	
Cc1ccsc1C(=O)N1CCCC(CCC(=O)N2CCN(c3ccccn3)CC2)C1 (stereo not given)	-0.27%	
O=C(O)c1cc(S(=O)(=O)O)cc(Nc2c3ccccc3nc3ccccc23)c1O		14.7 µM (active)
Cc1ccc(Nc2nc(-c3ccc(O)c(O)c3)cs2)nc1		8.68 µM (active)
O=C1CNC(=S)N1CCc1ccc(O)c(O)c1		10.7 µM (active)
CCN(CC)c1ccc(NC(=O)CCNC(=O)c2ccco2)cc1		5.22 µM (active)
CCOC(=O)c1cc(-c2ccc(N)cc2)sc1N		5.53 µM (active)
Cc1cc(N)ccc1N=Nc1c(C)n(C)n(-c2ccccc2)c1=O		8.16 µM (active)
CCn1c2ccccc2c2cc(NC(=O)CSc3nnc(C4CC4)n3Cc3ccco3)ccc21	-0.57%	
Nc1cc(C(=O)O)ccc1Nc1ccccc1		5.63 µM (active)
CC[C@H](C)/C=C/C1=CC2=C(Cl)C(=O)[C@@]3(C)OC(=O)C(C(=O)[C@H](C)[C@@H](C)O)=C3C2=CO1	21.5%	
N#C/C(=C\c1ccc(O)c(O)c1)C(=O)NCc1ccccc1		7.7 µM (active)
O=C(CC1SC(=O)N(c2ccccc2)C1=O)Nc1cccc2ccccc12 (stereo not given)	13.9% [at 50 µM]	
COc1ccc(CC(O)COS(N)(=O)=O)cc1 (stereo not given)	-27.6%	
COc1cc(C(C)=O)ccc1OCC(O)Cn1nc(C)c(C(C)=O)c1C (stereo not given)		49.1 µM (active)
C=CCc1ccc(OCCN2CCc3ccccc3C2)c(OC)c1	-23.3%	
CCCn1c(SC(C)C(=O)O)nc2ccccc21 (stereo not given)	9.81%	
Fc1ccccc1CSc1nnnn1-c1ccc2c(c1)OCO2	-29.5%	
CCC(C)[C@H](N)c1nnc(SCC(=O)Nc2cccc(Cl)c2)o1 (stereo not given in full)	-16.3%	
Cc1c(CC(=O)N2CCN(C(=O)C3COc4ccccc4O3)CC2)c(=O)oc2c(O)c(O)ccc12 (stereo not given)		5.3 µM (active)
CCOc1ccc(CN2CCN(Cc3cccc4c3OCO4)CC2CCO)cc1 (stereo not given)		2.23 µM (active)
COc1ccc(C2CC(=O)N3CN(c4ccccc4F)CSC3=C2C#N)cc1OC (stereo not given)	27.1%	
